Several values for one entry are separate records, joined by “and”; a condition that tells them apart may be missing. Equal entries are not always repeated. Among all 5,500 compounds or so, about 2,000 (36%) were called active. About 18% were inconclusive and are not listed. Some of the results follow. A number with no mark means an inactive call. Cut-off read from the data, not from the text of the source: active = normalized growth mostly below about 0.91 (no sharp cut-off); inconclusive = no clear call, values can overlap the other calls; inactive = mostly above about 0.92.
Assay: chemical genetic growth profiling, strain panel (AID 1159580);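 note: tested at 20 µM; growth read once vehicle control cultures reached saturation at 30 °C; 1 = growth at the plate median or of vehicle wells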
Conditions: S. cerevisiae deletion strains, growth OD

## C[C@H]1COc2c(N3CCN(C)CC3)c(F)cc3c(=O)c(C(=O)O)cn1c23
Locus YAL013W, strain DEP1, stronger effect = lower value
  normalized growth: 1
Locus YAL021C, strain ccr4, stronger effect = lower value
  normalized growth: 1.02
Locus YAL026C, strain drs2, stronger effect = lower value
  normalized growth: 1.03
Locus YAL030W, strain snc1, stronger effect = lower value
  normalized growth: 1.02
Locus YBR009C, strain hhf1, stronger effect = lower value
  normalized growth: 1.01
Locus YBR021W, strain FUR4, stronger effect = lower value
  normalized growth: 0.995
Locus YBR023C, strain chs3, stronger effect = lower value
  normalized growth: 1.02
Locus YBR171W, strain sec66, stronger effect = lower value
  normalized growth: 1.04
Locus YBR229C, strain ROT2, stronger effect = lower value
  normalized growth: 1
Locus YBR231C, strain swc5, stronger effect = lower value
  normalized growth: 1.02
Locus YBR279W, strain paf1, stronger effect = lower value
  normalized growth: 1.02
Locus YCL011C, strain gbp2, stronger effect = lower value
  normalized growth: 0.259 (active)
Locus YCL016C, strain dcc1, stronger effect = lower value
  normalized growth: 1.02
Locus YCL029C, strain bik1, stronger effect = lower value
  normalized growth: 1.02
Locus YCL061C, strain MRC1, stronger effect = lower value
  normalized growth: 1.04
Locus YCL069W, strain vba3, stronger effect = lower value
  normalized growth: 1.02
Locus YCR088W, strain abp1, stronger effect = lower value
  normalized growth: 1.02
Locus YDL005C, strain med2, stronger effect = lower value
  normalized growth: 1.04
Locus YDL035C, strain GPR1, stronger effect = lower value
  normalized growth: 1.02
Locus YDL040C, strain nat1, stronger effect = lower value
  normalized growth: 1.02
Locus YDL074C, strain BRE1, stronger effect = lower value
  normalized growth: 1.01
Locus YDL101C, strain DUN1, stronger effect = lower value
  normalized growth: 0.999
Locus YDL134C, strain PPH21, stronger effect = lower value
  normalized growth: 1.01
Locus YDL185W, strain tfp1, stronger effect = lower value
  normalized growth: 1.02
Locus YDL192W, strain arf1, stronger effect = lower value
  normalized growth: 1.02
Locus YDR001C, strain nth1, stronger effect = lower value
  normalized growth: 1.02
Locus YDR069C, strain doa4, stronger effect = lower value
  normalized growth: 1.04
Locus YDR101C, strain arx1, stronger effect = lower value
  normalized growth: 1.01
Locus YDR137W, strain rgp1, stronger effect = lower value
  normalized growth: 0.989
Locus YDR150W, strain NUM1, stronger effect = lower value
  normalized growth: 0.999
Locus YDR159W, strain sac3, stronger effect = lower value
  normalized growth: 1.03
Locus YDR162C, strain NBP2, stronger effect = lower value
  normalized growth: 0.989
Locus YDR195W, strain ref2
  normalized growth: 0.993
Locus YDR297W, strain sur2, stronger effect = lower value
  normalized growth: 1.02
Locus YDR318W, strain mcm21, stronger effect = lower value
  normalized growth: 1.02
Locus YDR334W, strain swr1, stronger effect = lower value
  normalized growth: 1.01
Locus YDR335W, strain msn5, stronger effect = lower value
  normalized growth: 1.02
Locus YDR388W, stronger effect = lower value
  normalized growth: 1.01
Locus YDR392W, strain spt3, stronger effect = lower value
  normalized growth: 1.04
Locus YDR502C, strain sam2, stronger effect = lower value
  normalized growth: 1.01
Locus YEL003W, strain gim4, stronger effect = lower value
  normalized growth: 1.01
Locus YEL037C, strain rad23, stronger effect = lower value
  normalized growth: 1.03
Locus YEL061C, strain CIN8 (second series), stronger effect = lower value
  normalized growth: 1.04
Locus YEL061C, strain CIN8, stronger effect = lower value
  normalized growth: 0.993
Locus YER015W, strain faa2, stronger effect = lower value
  normalized growth: 1.01
Locus YER016W, strain bim1, stronger effect = lower value
  normalized growth: 1.02
Locus YER110C, stronger effect = lower value
  normalized growth: 1.02
Locus YER111C, strain swi4, stronger effect = lower value
  normalized growth: 1.03
Locus YER155C, strain BEM2 (second series), stronger effect = lower value
  normalized growth: 1.03
Locus YER155C, strain BEM2, stronger effect = lower value
  normalized growth: 1.01
Locus YER167W, strain BCK2, stronger effect = lower value
  normalized growth: 1
Locus YFR010W, strain ubp6, stronger effect = lower value
  normalized growth: 1.03
Locus YGL078C, strain dbp3, stronger effect = lower value
  normalized growth: 1.02
Locus YGL086W, strain mad1, stronger effect = lower value
  normalized growth: 1.01
Locus YGL167C, strain pmr1, stronger effect = lower value
  normalized growth: 1.03
Locus YGL173C, strain kem1, stronger effect = lower value
  normalized growth: 1.01
Locus YGL227W, strain vid30, stronger effect = lower value
  normalized growth: 1.02
Locus YGL240W, strain doc1, stronger effect = lower value
  normalized growth: 1.02
Locus YGL248W, strain PDE1, stronger effect = lower value
  normalized growth: 1
Locus YGL253W, strain hxk2, stronger effect = lower value
  normalized growth: 1.01
Locus YGR078C, strain PAC10, stronger effect = lower value
  normalized growth: 0.998
Locus YGR135W, strain pre9, stronger effect = lower value
  normalized growth: 1.01
Locus YGR229C, strain SMI1, stronger effect = lower value
  normalized growth: 0.989
Locus YGR252W, strain gcn5, stronger effect = lower value
  normalized growth: 0.996
Locus YHR013C, strain ard1, stronger effect = lower value
  normalized growth: 1.02
Locus YHR027C, strain rpn1, stronger effect = lower value
  normalized growth: 1.01
Locus YHR030C, strain SLT2, stronger effect = lower value
  normalized growth: 1.01 and 0.977
Locus YHR079C, strain IRE1 (second series), stronger effect = lower value
  normalized growth: 1.01
Locus YHR079C, strain IRE1, stronger effect = lower value
  normalized growth: 0.991
Locus YHR094C, strain hxt1, stronger effect = lower value
  normalized growth: 1.01
Locus YHR129C, strain ARP1, stronger effect = lower value
  normalized growth: 1.01
Locus YHR142W, strain chs7, stronger effect = lower value
  normalized growth: 1.02
Locus YHR200W, strain rpn10, stronger effect = lower value
  normalized growth: 1.02
Locus YIL066C, strain RNR3, stronger effect = lower value
  normalized growth: 1
Locus YIL073C, strain SPO22, stronger effect = lower value
  normalized growth: 1.05
Locus YIL125W, strain kgd1, stronger effect = lower value
  normalized growth: 1.01
Locus YIR030C, strain dcg1, stronger effect = lower value
  normalized growth: 1.03
Locus YJL092W, strain hpr5, stronger effect = lower value
  normalized growth: 1.03
Locus YJL095W, strain BCK1 (second series), stronger effect = lower value
  normalized growth: 1.02
Locus YJL095W, strain BCK1, stronger effect = lower value
  normalized growth: 1.02 and 0.996
Locus YJL115W, strain asf1, stronger effect = lower value
  normalized growth: 1.04
Locus YJL129C, strain trk1, stronger effect = lower value
  normalized growth: 1.04
Locus YJL134W, strain LCB3, stronger effect = lower value
  normalized growth: 1
Locus YJL154C, strain vps35, stronger effect = lower value
  normalized growth: 1.01
Locus YJL164C, strain tpk1, stronger effect = lower value
  normalized growth: 1.01
Locus YJL166W, strain qcr8, stronger effect = lower value
  normalized growth: 1.02
Locus YJL168C, strain set2, stronger effect = lower value
  normalized growth: 1.01
Locus YJL187C, strain SWE1 (second series), stronger effect = lower value
  normalized growth: 1.01
Locus YJL187C, strain SWE1, stronger effect = lower value
  normalized growth: 1.01
Locus YJR043C, strain POL32, stronger effect = lower value
  normalized growth: 0.998
Locus YJR066W, strain TOR1, stronger effect = lower value
  normalized growth: 0.944

— PubChem BioAssay AID1159580 (chemical genetic matrix, 2015)
